Here are results for 40 molecules from PubChem BioAssay (NCI).

The panel holds about 83,000 compounds, 20% with a hit somewhere; the sample as a whole holds those more often.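 Note: values are percent growth. 100 is the growth of untreated cells, values between 100 and 0 indicate rising inhibition; between -100 and 0 indicates cell death.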 A number with no mark means an inactive call. Calls of active or inactive are those of the source. The calls were made as follows: active = growth percent below 10; inactive = the rest.

The subject of this test is HL-60(TB) leukemia. Description: NCI-60 one-dose screen, 48 h (100 = growth as untreated, 0 = no growth, -100 = all killed). The following applies: 10 µM unless noted.
In the case of `COc1cc(N2C(=O)[C@H](Cl)C2c2ccc(SC)cc2)cc(OC)c1OC` (stereo not given in full), the growth was -36.1% (active).

Turning to `O=C1C=C(O)C(=O)C=C1O`, the growth was 91.2%. Under `Cc1nn(-c2ccccc2)c2c1N=c1s/c(=C\c3ccc(C(F)(F)F)cc3)c(=O)n1CN2` stands 91.2%; under `CCCCOc1nc2cc(Cl)ccc2cc1/C=C/c1cc(/C=C/c2cc3ccc(Cl)cc3nc2OCCCC)n(-c2ccccc2)n1`, 77.8%. Under `Nc1c(C(=O)c2ccccc2)sc2nc(-c3cccs3)cc(-c3cccs3)c12` stands 22%.

In the case of `N#CC1CCc2c(c(-c3ccc4nc(N)sc4c3)nc3ccc4[nH]ncc4c23)C1` (stereo not given), the growth was 34.9%. Under `COc1cc(C2CC(c3cccc(Nc4ccncc4)c3)=Nc3c(N)ncnc3N2)cc(OC)c1OC` (stereo not given) stands 83.7%; under `NCCOc1ncccc1/C=C1\C2C=CC=CC2C2C=CC(F)=CC12` (stereo not given), -24.3% (active); under `CN1C(=O)C2(Nc3cc(Cl)ccc3S2)c2cc(Cl)ccc21` (stereo not given), 97.8%. For `N#Cc1ncc(Br)c(NC2CCCCCC2)n1`, the growth is 111%. Under `COc1ccc(-c2c(N)n[nH]c2-c2ccccc2O)cc1OC` stands 110%; under `CC([C@H]1CCC2C3CCC4C[C@@H](N)CC[C@]4(C)C3CC[C@@]21C)N(C)C` (stereo not given in full), 30.6%; under `N#C/C(=C\c1c(-c2ccccc2)[nH]c2ccccc12)S(=O)(=O)c1ccccc1`, -4.39% (active). Take `Nc1ccc(C2=NN(C(=O)c3cc(-c4ccc(Cl)cc4)nc4ccccc34)C(c3ccc(Cl)cc3)C2)cc1` (stereo not given): the growth is -4.63% (active). As for `N=C(N)c1ccc(-c2ccc(-c3ccccc3)s2)cc1F`, the figure is -73.1% (active). As for `C[n+]1ccccc1/C=C/c1ccc2cccc(O)c2n1`, the growth was 79.2%. As for `CCSc1oc(C)nc1[P+](c1ccccc1)(c1ccccc1)c1ccccc1`, the figure is 7.21% (active); as for `O=[N+]([O-])c1cc(S(=O)(=O)Nc2ccccc2)ccc1Cl`, 71.3%.

As for `CS(=O)(=O)c1nccc(-c2c(-c3cccc(OCCN4CCOCC4)c3)nc3sccn23)n1`, the growth is 66.4%. Under `CCC(=O)OCc1cccc(OC)c1` stands 53.7%; under `O=C(Nc1cccc(Cl)c1)Nc1cc2ncncc2cc1OCc1cccc(F)c1`, 7.49% (active); under `Nc1nc2c(c3ncccc13)C(c1cccc(Cl)c1)Cc1ncccc1-2` (stereo not given), -6.22% (active). As for `COc1cc(C(=O)c2cc(C)c3[nH]c4ccc(C)cc4c3c2C)cc(OC)c1OC`, the figure is -2.6% (active).

Consider `COc1cccc(/C=C/C(=O)c2cc3c(N)c(C(=O)Nc4ccccc4C)sc3nc2C)c1`, for which the growth was 26.3%. As for `CCC(C)C1NC(=O)C(NC(=O)c2c3nc4c(C(=O)NC5C(=O)NC(C(C)CC)C(=O)N6CCCC6C(=O)N(C)CC(=O)N(C)C(C(C)C)C(=O)OC5C)ccc(C)c4oc-3c(C)c(=O)c2N)C(C)OC(=O)C(C(C)C)N(C)C(=O)CN(C)C(=O)C2CCCN2C1=O` (stereo not given), the figure is -13.9% (active).

For the molecule `C=C1C(=O)O[C@H]2[C@H]1CC/C(COC(=O)NCc1ccc(Cn3c(=O)sn(-c4ccc(C#N)cc4)c3=O)cc1)=C\CC[C@@]1(C)O[C@@H]21`, the growth is -13.1% (active). As for `CC(C)CCSc1nc(NNC(N)=O)c(C#N)c(-c2ccccc2)n1`, the figure is 99.8%; as for `CC(=O)c1ccc(NS(=O)(=O)c2ccc([N+](=O)[O-])cc2)cc1`, 90.3%; as for `O=C(N/N=C/c1cc([N+](=O)[O-])ccc1O)c1cccc2ccccc12`, -14% (active).

For `Oc1cccc(-c2nc(N3CCOCC3)c3c4c(sc3n2)CCCC4)c1`, the growth was 74.7%. As for `COc1ccc(-c2[nH]ncc2-c2cc(OC)c(OC)c(OC)c2)cc1`, the figure is -35.5% (active). Under `Cc1noc(C)c1-c1ccc2nc(NC(=O)[C@H]3CCN(C#N)C3)cn2c1` stands 95.9%.

For `COc1ccc(C(=O)c2cc3c(N)c(C(=O)Nc4ccccc4)sc3nc2C)cc1`, the growth is -46% (active). As to `COc1ccc(Cn2cc3c(c2-c2ccccc2)CCc2cnoc2-3)cc1N`, the growth is -19.8% (active). Under `CCOC(=O)c1c(Nc2nc3ccccc3s2)sc2c1CCC(=O)C2` stands 58.7%. As for `CC(=O)C1CCC2C3CC(F)C4=CC(=O)CCC4(C)C3C(O)CC12C` (stereo not given), the figure is 94.2%.

Take `CCCCCCCCCCCCCCCCOc1ccc(S(=O)(=O)N(C)C)cc1[N+](=O)[O-]`: the growth was 110%. Under `Cc1ccc(NC(=O)Cn2nncc2CN2C(=O)CSC2=O)cc1C` stands 95%; under `CC(C)=CC(=O)OC(=O)C=C(C)C`, 104%; under `CN(Cc1cnc2nc(N)nc(N)c2n1)c1c(Cl)cc(C(=O)NC(CCC(=O)O)C(=O)O)cc1Cl` (stereo not given), 18.6%.
